High-throughput results from PubChem.
Most compounds without a hit are left out; they make up all but 3.1% or so of the library.
BoNT F protease: BoNT F light chain protease inhibition; inhibition, % at 10 µM; actives 0.22% (n = 360,000); Multiplex microsphere protease cleavage assay, flow cytometry; AID 588497; in the data active = inhibition above about 35%, passing the limit was not always enough; also: plate controls were buffer without enzyme for full effect and enzyme alone for no effect
Autofluor counter: compound fluorescence in toxin protease inhibitor counterscreen. compound autofluorescence counterscreen, microsphere flow cytometry; active compounds read high. actives 3.1% (n = 360,000). fluorescence intensity (test concentration not listed); in the data active = fluorescence intensity above about 16000
SSB-PriA inh: K. pneumoniae PriA-SSBct interaction inhibition; AlphaScreen SSBct-PriA binding, biotinylated peptide; actives 0.6% (n = 430,000); inhibition, % at 33 µM; in the data active = inhibition mostly above about 37%, no sharp cut-off; inactive = mostly below about 20%;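 also: plate controls were negative control peptide for no effect and reference peptide for full effect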
Anthrax LF prot: inhibitors of Bacillus anthracis lethal factor protease | multiplex microsphere protease cleavage assay, LF | P15917 | actives 0.12% (n = 360,000) | inhibition, % at 10 µM; also: plate controls were buffer without enzyme for full effect and enzyme alone for no effect
Target sequence (P15917 whole entry, looked up): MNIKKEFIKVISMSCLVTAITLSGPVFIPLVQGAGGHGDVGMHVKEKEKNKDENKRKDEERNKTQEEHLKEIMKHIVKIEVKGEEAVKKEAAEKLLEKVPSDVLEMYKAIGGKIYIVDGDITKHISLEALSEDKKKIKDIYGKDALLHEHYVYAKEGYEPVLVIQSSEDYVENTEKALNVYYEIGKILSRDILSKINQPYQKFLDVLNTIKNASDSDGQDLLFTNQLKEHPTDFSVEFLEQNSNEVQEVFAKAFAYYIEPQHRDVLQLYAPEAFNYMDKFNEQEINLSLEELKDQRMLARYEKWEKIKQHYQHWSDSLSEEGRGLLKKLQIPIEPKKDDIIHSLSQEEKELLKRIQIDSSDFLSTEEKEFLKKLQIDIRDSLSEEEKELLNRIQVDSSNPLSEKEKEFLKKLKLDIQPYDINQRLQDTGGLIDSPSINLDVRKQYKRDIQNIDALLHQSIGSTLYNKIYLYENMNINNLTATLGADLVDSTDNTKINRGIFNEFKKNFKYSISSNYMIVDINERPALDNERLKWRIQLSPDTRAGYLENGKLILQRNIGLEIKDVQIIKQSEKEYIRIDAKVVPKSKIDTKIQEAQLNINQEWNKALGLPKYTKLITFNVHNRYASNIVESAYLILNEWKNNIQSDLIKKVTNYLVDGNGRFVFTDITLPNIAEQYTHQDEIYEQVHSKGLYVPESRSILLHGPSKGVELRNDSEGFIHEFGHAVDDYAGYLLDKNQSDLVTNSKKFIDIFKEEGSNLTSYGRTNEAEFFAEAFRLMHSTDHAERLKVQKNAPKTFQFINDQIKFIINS
BoNT A protease: inhibitors of Botulinum neurotoxin A light chain protease; multiplex microsphere protease substrate cleavage, flow cytometry; inhibition, % at 10 µM; actives 0.17% (n = 360,000); AID 588499; also: plate controls were buffer without enzyme for full effect and enzyme alone for no effect
BoNT-A LC CP2: inhibitors of botulinum neurotoxin A light chain protease. shares compounds with BoNT A protease. multiplex microsphere protease cleavage assay, flow cytometry. inhibition, % at 10 µM. actives 10% (n = 150). AID 602325; in the data active = inhibition above about 24%
LF protease CP2: blocks anthrax lethal factor protease; inhibition, % at 10 µM; shares compounds with BoNT A protease; actives 7% (n = 150); multiplex microsphere protease cleavage assay; in the data active = inhibition above about 25%
BoNT-F LC CP2: blocks botulinum neurotoxin F light chain protease; AID 602336; actives 7% (n = 150); inhibition, % at 10 µM; shares compounds with BoNT A protease; multiplex microsphere protease cleavage assay, flow cytometry; in the data active = inhibition above about 25%
An asterisk follows results filed as active; ? = inconclusive; . = not tested or not shown. Rule as the data show it, unless noted: active = inhibition above about 30%; inconclusive = no clear call, values can overlap the other calls; inactive = below that.

SMILES	BoNT F protease	Autofluor counter	SSB-PriA inh	Anthrax LF prot	BoNT A protease	BoNT-A LC CP2	LF protease CP2	BoNT-F LC CP2
COCCN(CCOC)C(=O)c1cn(-c2ccccc2)c(=O)cc1OC	.	.	-6.0	.	.	.	.	.
Cn1ccc2c(-c3ccc(C(C)(C)C)cc3)cc3c(c21)C1CCC3C1 (stereo not given)	-0.5	5412	.	-5.4	-0.6	1.6	-2.9	-3.9
Cc1nn(C)c(C)c1S(=O)(=O)N1CCCC(Oc2nccnc2N(C)C)C1 (stereo not given)	.	.	-1.0	.	.	.	.	.
CC(C)NC(=O)c1c(O)c2ccccc2[nH]c1=O	-12.1	11106	-2.1	-4.6	-0.2	.	.	.
O=C(COC(=O)c1ccc(Cl)c([N+](=O)[O-])c1)NC1CCCC1	-2.3	4070	-4.1	-1.4	-2.0	.	.	.
Cc1onc(N)c1S(=O)(=O)N1CCc2ccccc2C1	.	.	-6.0	.	.	.	.	.
COc1cccc(-c2cc3c(c4c2ccn4C)C2CCC3C2)c1 (stereo not given)	-22.2	4290	.	2.4	17.7	10.1	2.1	-13.9
O=C(C[n+]1ccc(C(=O)c2ccccc2)cc1)Nc1ccccc1OC(F)F	32.4	2711	-7.6	64.5*	54.9*	2.5	2.5	-4.0
Cn1ccc2c(-c3ccccc3F)cc3c(c21)C1CCC3C1 (stereo not given)	2.3	5841	.	-7.8	2.9	1.9	-2.9	-0.6
Cn1ccc2c(-c3ccc(C(=O)O)cc3)cc3c(c21)C1CCC3C1 (stereo not given)	10.0	6150	.	8.3	0.0	2.6	1.4	8.1
Cc1cc(NC(=O)CSc2nnc(COc3cccc(C)c3C)n2Cc2ccco2)no1	3.3	15465	-12.5	-1.0	?	.	.	.
CC(Oc1ccccc1F)c1nnc(SCC(=O)c2c(N)n(C3CC3)c(=O)[nH]c2=O)o1 (stereo not given)	90.7*	5129	-9.4	98.1*	95.9*	1.4	-0.2	0.4
Cc1ccc(CN(C)CCc2ccccn2)cc1	-8.3	12063	4.8	-1.0	0.3	.	.	.
COc1ccc(C(=O)NCc2ccc3c(c2)cc(C)n3C)cc1	-82.5	1203	-5.3	-37.4	94.9*	8.5	8.6	13.0
CCOC(=O)c1c(C)oc2c1c(C=Nc1nc(C)cc(C)n1)c(O)c1ccccc12	.	.	-5.0	.	.	.	.	.
O=C(Nc1ccccc1-c1cn2ccccc2n1)c1cccc(-n2cccn2)c1	.	.	-9.0	.	.	.	.	.
CCCOc1ccc(S(=O)(=O)N2CCC(N3CCCC3=O)CC2)cc1	.	.	-11.0	.	.	.	.	.
CCn1c(=NC(=O)c2ccccc2)sc2cc3c(cc21)OCO3	.	.	-1.0	.	.	.	.	.
Cc1onc(-c2ccccc2Cl)c1C(=O)NCc1ccc2c(c1)cc(C)n2C	-87.3	2004	21.5	-75.4	83.0*	48.7*	19.8	-40.3
Cc1ccc(C(=O)O)cc1N1C(=O)/C(=C\c2ccc(-c3ccc([N+](=O)[O-])cc3)o2)SC1=S	.	.	-5.0	.	.	.	.	.
COc1cccc(C(=O)OCC(=O)c2c[nH]c3ccccc23)c1O	-5.5	4429	13.8	-2.1	0.6	9.5	13.4	37.3*
Cc1cc2nc(-c3cccc(Br)c3)c(Cc3ccsc3)n2c(C)c1Br	-8.4	4588	.	-6.7	0.8	3.9	1.1	7.2
CCOc1ccc(CC(=O)NCc2ccc3c(c2)cc(C)n3C)cc1	-29.3	2221	5.8	-7.5	81.2*	2.8	-0.7	5.2
Cc1cc2nc(-c3cccc(Cl)c3)c(Cc3ccsc3)n2c(C)c1Br	-6.3	6217	.	2.8	2.9	9.2	-5.0	2.5
Cc1cc2cc(CNC(=O)Nc3ccc(Cl)c(Cl)c3)ccc2n1C	-122.8	2226	4.5	-116.7	35.3*	10.3	-5.7	-38.1
COc1ccccc1-c1cc2c(c3c1ccn3C)C1CCC2C1 (stereo not given)	-9.5	4225	.	29.9*	12.3	3.9	-0.4	-5.7
COc1ccccc1Cc1c(-c2ccc(C#N)cc2)nc2c(Cl)cc(C(F)(F)F)cn12	1.0	10081	.	8.3	9.3	11.2	3.2	0.7
CC1=C(C(=O)Nc2ccc(C)cc2C)C(c2ccc([N+](=O)[O-])cc2)n2ncnc2N1 (stereo not given)	-6.0	3582	1.9	0.1	-0.1	.	.	.
CO[C@H]1CCN(c2ccc(C(=O)NCCc3cccs3)cc2)C1	.	.	-10.0	.	.	.	.	.
COc1ccc(-c2cc3c(c4c2ccn4C)C2CCC3C2)cc1 (stereo not given)	-22.5	3998	.	-1.7	14.0	2.0	2.9	2.7
